The results in this text go back to PubChem BioAssay (NCATS).

The nature of test [1]: qHTS Assay for Lipid Storage Modulators (AID 1519; calls by dose curve; for activity change, negative = inhibition: % is set by controls: 0 for no effect and ±100 for the full control effect). The settings on record: Drosophila S3 cells, BODIPY lipid droplet/cell ratio, laser cytometry, cells loaded with oleic acid. In outline: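 Cells seeded at 5,000 per well were treated with compounds over a concentration series and loaded with oleic acid (400 uM, as added). Lipid droplet fluorescence (488 nm excitation, 500-530 nm channel) was read by laser-scanning cytometry and normalized to 20 uM Triacsin C.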
On the technique in general: qHTS replaces the single test concentration by a dilution series.

Test [2] can be described thus: Validation of Assay for Modulators of Lamin A Splicing (AID 1459; active = well fitted curve in the direction sought with a large enough effect in the signal ratio; the % refers to the signal ratio;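 note: cells exposed to compound for two days before reading; 0% is about no effect; ratio rise marks activators and ratio drop marks inhibitors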). The settings on record: Lamin A splicing dual RFP/GFP fluorescence reporter; series mostly up to 9.22 µM. In outline: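 Splicing correction is reported by an EGFP-containing lamin A minigene in stably transfected S3 HeLa cells, while DsRed2 controls for viability and nonspecific signal. Cells are exposed to compounds for 48 hrs before the GFP over RFP ratio is taken.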

Test [3] has as its target DNA repair nuclease/redox regulator APEX1 (Homo sapiens) (UniProt P27695). The test is described as follows: qHTS Validation Assay for Inhibitors of the Human Apurinic/apyrimidinic Endonuclease 1 (APE1) (AID 1705;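 note: TAMRA fluorescence gain over two minutes as APE1 cuts a quenched THF abasic duplex; % is set by controls: 0 for no effect and ±100 for the full control effect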). Particulars: purified APE1 endonuclease activity, fluorescence, titration; series mostly up to 57.1 µM. In outline: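 Endonuclease activity of human APE1 is followed as dequenching when the enzyme incises a tetrahydrofuran abasic site in a short duplex labelled 5'-TAMRA/3'-BHQ-2 (50 nM final), after 15 min enzyme–compound preincubation at room temperature.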

Test [4] is described as follows: Counterscreen for APE1 Inhibitors: Fluorescent Dye Displacement Validation Assay (AID 1707).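 Note: plate controls were ThO with dsDNA and no compound for no effect and ThO without dsDNA for full effect.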 Particulars: fluorescent dye displacement from DNA; series mostly up to 57.1 µM. In outline: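 Signal: ThO fluorescence (ex 480 nm/em 540 nm) on binding 50 nM dsDNA; displacement by test compound reduces it. Conditions: 250 nM dye, 50 mM Tris-HCl pH7.5, 2 mM MgCl2, 50mM NaCl, 0.01% Tween-20.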
Background: Counterscreens check selectivity or assay interference.

The target of test [5] is Endonuclease 4 (Escherichia coli (strain K12)) (UniProt P0A6C1). The test is described as follows: Counterscreen for APE1 Inhibitors: qHTS Validation Assay for Inhibitors of Endonuclease IV (AID 1708). Note: % is set by controls: 0 for no effect and ±100 for the full control effect. The settings on record: E. coli endonuclease IV, DNA cleavage fluorescence; series mostly up to 57.1 µM. The gist of the method:
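Conditions: 2 nM enzyme, 50 nM TAMRA/BHQ-2 substrate, pH 7.5 Tris buffer with 2 mM MgCl2, RT. Compound preincubation 15 min; readout three fluorescence reads 60 s apart, third-minus-first.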

Test [6] is described as follows: qHTS for differential inhibitors of proliferation of Plasmodium falciparum line 7G8 (AID 1815).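 Note: parasite growth measured after three days of incubation; plate controls were vehicle wells for no effect and reference inhibitor wells for full effect.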 The settings on record: Plasmodium falciparum 7G8 proliferation inhibition; series mostly up to 28.7 µM.
Test [7] is described as follows: qHTS for differential inhibitors of proliferation of Plasmodium falciparum line GB4 (AID 1816).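 Note: parasite growth measured after 72 h incubation; 0% = vehicle DMSO and -100% = reference inhibitor.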 Particulars: Potency: Plasmodium falciparum GB4 proliferation inhibition; series mostly up to 28.7 µM.
Test [8] can be described thus: qHTS for differential inhibitors of proliferation of Plasmodium falciparum line 3D7 (AID 1876).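 Note: parasite growth measured after three days of culture; 0% = vehicle wells and -100% = reference inhibitor wells.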 The settings on record: P. falciparum 3D7 proliferation inhibition; series mostly up to 28.7 µM.
Test [9] is described as follows: qHTS for differential inhibitors of proliferation of Plasmodium falciparum line D10 (AID 1877).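 Note: parasites grown with compound for 72 h before DNA staining; plate controls were vehicle wells for no effect and reference inhibitor wells for full effect.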 Particulars: series mostly up to 28.7 µM.
The target of test [10] is Alpha-galactosidase A (Homo sapiens) (UniProt P06280). The test is described as follows: Counterscreen for Glucocerebrosidase Inhibitors: qHTS Assay for Human alpha-Galactosidase at pH 4.5 (AID 992). Note: 0% is about no effect. Particulars: purified enzyme, fluorogenic substrate; series mostly up to 76.9 µM. In outline: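 Citrate buffer pH 4.5, Tween-20 0.005%. Enzyme 2 nM, substrate 80 uM, 20 min RT. Stop pH 10. Fluorescence Ex 365/Em 440. AC50 by Hill fit.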
Chain of Alpha-galactosidase A (Homo sapiens) (P06280 whole entry, looked up): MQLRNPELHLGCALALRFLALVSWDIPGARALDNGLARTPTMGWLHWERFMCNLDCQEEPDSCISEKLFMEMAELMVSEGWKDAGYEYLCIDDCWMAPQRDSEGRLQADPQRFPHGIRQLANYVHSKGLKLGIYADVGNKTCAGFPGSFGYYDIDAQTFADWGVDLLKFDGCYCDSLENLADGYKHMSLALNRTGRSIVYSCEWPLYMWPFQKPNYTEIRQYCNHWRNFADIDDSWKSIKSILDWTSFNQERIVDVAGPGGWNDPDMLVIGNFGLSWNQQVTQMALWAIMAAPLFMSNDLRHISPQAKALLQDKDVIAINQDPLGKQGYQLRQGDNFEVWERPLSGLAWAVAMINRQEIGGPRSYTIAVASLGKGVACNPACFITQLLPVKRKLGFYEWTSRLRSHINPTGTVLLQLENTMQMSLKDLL

The target in test [11] is alpha-glucosidase (Oryza sativa, rice) (UniProt Q653V4). The test is described as follows: Counterscreen for Glucocerebrosidase Inhibitors: qHTS Assay for Rice alpha-Glucosidase at pH 5.0 (AID 997).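 Note: 0% = full activity with enzyme and -100% = basal without enzyme.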 The settings on record: rice alpha-glucosidase enzyme activity; series mostly up to 76.9 µM. The gist of the method:
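Endpoint fluorogenic assay at pH 5.0: compounds (0.7 nM to 77 uM) titrated against 4 nM rice enzyme and 400 uM 4-MU-alpha-glucoside for 20 min at room temperature; NaOH/glycine stop, read ex 365/em 440 nm, Hill-fitted AC50.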

The nature of test [12]: Cell Viability - LYMP2-010 (AID 981).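 Note: cells exposed to compound for 24 hours at 37 °C; % is set by controls: 0 for no effect and ±100 for the full control effect; nearly all actives have a fitted effect of over 55% in size.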 Particulars: LYMP2-010 lymphoblastoid cell viability, qHTS; series mostly up to 92.2 µM. The gist of the method:
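Steps: seed 2500 LYMP2-010 cells per well; incubate 5 hr at 37 C; add compound; incubate 24 hr at 37 C; add CellTiter-Glo, wait 30 min at room temperature; read luminescence. Concentration-response fitted to Hill equation for AC50.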

Test [13] in a line: Cell Viability - LYMP2-012 (AID 982).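 Note: cellular ATP by luciferase luminescence where a drop means cytotoxicity; cells exposed to compound for one day before reading; 0% = DMSO only and full loss = 92 µM tetraoctylammonium bromide; nearly all actives have a fitted effect of over 55% in size.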 Particulars: LYMP2-012 lymphoblastoid cell viability qHTS; series mostly up to 92.2 µM.
The nature of test [14]: Cell Viability - LYMP2-014 (AID 983).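 Note: cells exposed to compound for 24 h at 37 °C; plate controls were DMSO only for no effect and 92 µM tetraoctylammonium bromide for full effect; nearly all actives have a fitted effect of over 50% in size.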 Particulars: LYMP2-014 lymphoblastoid cells, viability qHTS; series mostly up to 92.2 µM. In outline:
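Cells are plated at 2500/well and left 5 hr at 37 C. Compounds are added across a concentration range and incubated 24 hr at 37 C in complete medium. CellTiter-Glo is added, and luminescence is read after 30 min at room temperature.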

Test [15] is described as follows: Cell Viability - LYMP2-016 (AID 984).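 Note: cells exposed to compound for 24 hours at 37 °C; % is set by controls: 0 for no effect and ±100 for the full control effect; nearly all actives have a fitted effect of over 55% in size.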 The settings on record: LYMP2-016 lymphoblastoid cell viability, qHTS; series mostly up to 92.2 µM. The gist of the method:
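Acute toxicity in a Coriell human lymphoblastoid line is scored as loss of intracellular ATP over 24 h of treatment in complete medium. CellTiter-Glo signal is fitted across concentrations with the Hill equation to give AC50.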

Test [16] in a line: Cell Viability - LYMP2-018 (AID 985).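 Note: compound exposure lasted 24 hr at 37 °C; plate controls were DMSO only for no effect and tetraoctylammonium bromide at 92 µM for full effect; nearly all actives have a fitted effect of over 50% in size.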 Particulars: LYMP2-018 lymphoblastoid cells, viability (qHTS); series mostly up to 92.2 µM. In outline: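 Seed 2500 lymphoblastoid cells per well, incubate 5 hr at 37 C, add compound and incubate 24 hr at 37 C, add CellTiter-Glo, wait 30 min at room temperature, then read luminescence.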
A short description of test [17]: Cell Viability - LYMP2-020 (AID 986).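 Note: cells exposed to compound for 24 h at 37 °C; plate controls were DMSO only for no effect and tetraoctylammonium bromide at 92 µM for full effect; nearly all actives have a fitted effect of over 55% in size.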 Particulars: series mostly up to 92.2 µM. The gist of the method:
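Seed 2500 cells per well and incubate 5 hr at 37 C. Add compounds at a concentration series and incubate 24 hr at 37 C. Add CellTiter-Glo, wait 30 min at RT, read luminescence, and fit a Hill curve for AC50.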

Test [18] in a line: Cell Viability - LYMP2-022 (AID 987). The settings on record: LYMP2-022 lymphoblastoid cell viability; series mostly up to 92.2 µM. In outline: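 Cells were seeded at 2500 per well, rested 5 hr at 37 C, and treated with titrated compounds for 24 hr at 37 C. Cellular ATP was then quantified by luciferase luminescence, and AC50 values were derived from Hill-modelled concentration-response curves.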

The nature of test [19]: Cell Viability - LYMP2-024 (AID 988).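 Note: plate controls were DMSO only for no effect and 92 µM tetraoctylammonium bromide for full effect; nearly all actives have a fitted effect of over 60% in size.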 The settings on record: LYMP2-024 lymphoblastoid cell viability; series mostly up to 92.2 µM. In outline: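 qHTS cytotoxicity, human lymphoblastoid line, complete medium; 24 h cpd treatment, 37 C; CellTiter-Glo ATP luminescence readout; tetraoctylammonium bromide positive control; AC50 via Hill fit.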
The nature of test [20]: Cell Viability - LYMP1-002 - Assay at 40 hr (AID 994).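 Note: 0% = DMSO only and full inhibition = 92 µM tetraoctylammonium bromide; nearly all actives have a fitted effect of over 60% in size.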 The settings on record: LYMP1-002 lymphoblastoid cell viability; series mostly up to 92.2 µM. In outline:
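Cells are plated at 2500 per well and rested 5 hr at 37 C. Compounds are added and incubated 40 hr at 37 C. CellTiter-Glo reagent is added for 30 min at room temperature before luminescence is read.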

[21] abbreviates: measured here: cell count channel max response.
The mark [22] stands for this setting: measured here: lipid channel max response.

Where “and” joins values, the source holds several entries; their conditions need not be identical. Equal values may be shown once. Records with an inconclusive call do not appear. Calls of active or inactive are those of the source. Unless noted, calls come from the whole dose curve; as a rule, active = well fitted curve in the direction sought with a large enough effect; inconclusive = small, poorly fitted or top-dose-only effect, or another doubt; inactive = no such curve, though single readings can be large; an effect the other way counts as inactive or inconclusive.

Chain of DNA repair nuclease/redox regulator APEX1 (Homo sapiens) (P27695 whole entry, looked up): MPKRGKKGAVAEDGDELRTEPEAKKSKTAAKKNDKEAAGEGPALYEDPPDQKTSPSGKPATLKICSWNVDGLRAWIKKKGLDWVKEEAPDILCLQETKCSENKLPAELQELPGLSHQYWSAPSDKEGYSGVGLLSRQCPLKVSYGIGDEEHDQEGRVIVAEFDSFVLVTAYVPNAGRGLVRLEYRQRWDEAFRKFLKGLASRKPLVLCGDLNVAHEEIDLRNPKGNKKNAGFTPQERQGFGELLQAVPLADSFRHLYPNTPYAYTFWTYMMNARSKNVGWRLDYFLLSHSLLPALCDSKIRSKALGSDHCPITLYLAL

Consider `O=C(CCCCCCCCCCCCC1CCCC1)Nc1ccc(S(=O)(=O)c2ccc(NC(=O)CCCCCCCCCCCCC3CCCC3)cc2)cc1`, for which, in [1] (at 57.5 µM (top of the series)), the activity change, negative = inhibition was 10% (inactive). The max response in test [1] (setting [21]) was found to be 14.8%; in [1] (setting [22]), 25.4%.
The like results for `CC1CCC(NC(=O)N(CCCl)N=O)CC1` (stereo not given) were, in that order, 0.815% (inactive), 10.3% and 12.2%.
In the case of `O=c1[nH]c(=O)n([C@H]2C[C@H](O)[C@@H](CO)O2)cc1/C=C/Br`, the call in test [2], in [3], in test [4], in test [5], in test [8] and in test [9] was inactive. Also, the Potency entry in test [6] and in test [7] was “inactive” each time.
`O=C(O)Cc1cc(I)c(Oc2ccc(O)c(I)c2)c(I)c1`: the activity change, negative = inhibition in test [1] (at 25.7 µM (top of the series)) was -0.457% (inactive). The max response was found to be 2.07% in test [1] (setting [21]) and 0.793% in test [1] (setting [22]).
As for `CC(=O)Oc1cccc2c1C(=O)c1c(OC(C)=O)cc(C(=O)O)cc1C2=O`, the activity change, negative = inhibition in test [1] (at 57.5 µM (top of the series)) is 13.8% (inactive). The max response in test [1] (setting [21]) came out at 25.9%; in test [1] (setting [22]), 41.9%.
Take `C[C@@](Cc1ccc(O)c(O)c1)(NN)C(=O)O`: the compound was called inactive in [10], in test [11], in test [3], in test [4], in [5] and in [9]. Further, the activity change, negative = inhibition in test [1] (at 57.5 µM (top of the series)) was -0.657% (inactive). In addition, the max response in test [1] (setting [21]) was -17.5%; in test [1] (setting [22]), -16%.
As for `N[C@H](CC(=O)O)C(=O)O`, the activity change, negative = inhibition in [1] (at 57.5 µM (top of the series)) is -1.19% (inactive). Besides, the max response in [1] (setting [21]) is -13%; in [1] (setting [22]), -12.9%.
Regarding `COc1cc(S(C)=O)ccc1-c1nc2ncccc2[nH]1` (stereo not given), in test [1] (at 25.7 µM (top of the series)), the activity change, negative = inhibition was 0.171% (inactive). The max response is -21.2% in [1] (setting [21]) and -18.4% in [1] (setting [22]).
`O=C1c2ccccc2C(=O)c2c1ccc(O)c2O`: the activity change, negative = inhibition in test [1] (at 57.5 µM (top of the series)) was 15% (inactive). Besides, the results for the max response in test [1] (setting [21]) and in test [1] (setting [22]) were 2.35% and 20.3%, respectively.
The like results for `N#Cc1ccc2c(c1)N(CCCN1CCC(O)CC1)c1ccccc1S2` were, in that order, 6.36% (inactive), 2.04% and 8.33%.
The like results for `CC(=O)Nc1ccc(OC(=O)c2ccccc2O)cc1` were, in that order, 5.77% (inactive), 14.6% and 24.9%.
As to `O=C(O)CCC(=O)c1ccc(-c2ccccc2)cc1`, the activity change, negative = inhibition in test [1] (at 25.7 µM (top of the series)) was 2.12% (inactive). Moreover, the max response in test [1] (setting [21]) was -6.39%; in test [1] (setting [22]), -2.43%.
`Nc1ccc(N=Nc2ccccc2)c(N)n1`: the Potency result in test [12], in [13], in test [14], in test [15], in test [16] and in test [17] was “inactive” in each case. Also, the Potency entry in [18], in test [19] and in test [20] was “inactive” throughout. For the same compound, the activity change, negative = inhibition was -0.0516% (inactive) in [1] (at 25.7 µM (top of the series)) and 17.8% (inactive) in [1] (at 57.5 µM (top of the series)). The max response in test [1] (setting [21]) is -20.4% and -3.25%; in [1] (setting [22]), -21.4% and 16.6%.
